# Only some compounds are listed: those with a hit (about 1.8% of all), similar ones and a draw of the others.
# GRP78 ERSR act – induces the endoplasmic reticulum stress response in human glioma cells | U87-MG GRP78 promoter luciferase reporter, 16 h | Potency, µM, for the others: at the highest dose activation, hits mostly activators | actives 0.02% (n = 420,000) | AID 602332; further: potency means the concentration at half of the fitted maximal effect; series mostly up to about 76 µM; % of control where 0% means no effect; nearly all actives have a fitted effect of over 35% in size
#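 Stably transfected U87-MG human glioma cells carrying a GRP78-based luminescent sensor were seeded at 1000 cells/well, pin-dosed with compounds and incubated 16 h. Luciferase reagent was then added, and end-point luminescence was read after 10 min at room temperature.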
# TCR act – activates T cell receptor signaling; 330,000 tested, under 10 active; Potency, µM (top dose mostly 9.22 µM), inactives show at the highest dose activation of IL-2 secretion, most hits filed as activators; AID 504894; primary human leukocytes, anti-CD3, IL-2 HTRF, 48 h; further: % of control where 0% means no effect
#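 HTRF read-out of IL-2 secretion: europium cryptate donor excited at 320nm, d2 acceptor emission at 665nm. Cells were primary human leukocytes incubated 48 hr with compounds and a-CD3 beads, supplying TCR signal only.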
# A-T KAP1 phos – potential ataxia-telangiectasia treatments restoring KAP-1 phosphorylation. F2112 A-T fibroblasts, KAP-1 phosphorylation AlphaLISA; neocarzinostatin DNA damage 30 min before lysis. actives 0.19% (n = 320,000). Potency, µM (top dose mostly 57.5 µM), for inactives: at the highest dose activation, most hits filed as activators. AID 485349; further: potency means the concentration at half of the fitted maximal effect; % of control where 0% means no effect; nearly all actives have a fitted effect of over 45% in size
#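 hTERT-immortalized A-T patient fibroblasts (F2112), 500 cells/well in OPTI-MEM, 1% FBS, got compounds for 60 min, then NCS for 30 min at 37C. Lysates were then assayed for phospho-KAP-1 by AlphaLISA (anti-pKAP1 donor, anti-KAP1 acceptor beads), 6 hr at 25C.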
# MBNL1 CUG block – inhibitors of human MBNL1 binding to CUG repeat RNA; actives 0.036% (n = 280,000); Q9NR56; TR-FRET MBNL1-His/biotin-(CUG)12 binding, 665/545 ratio; Potency, µM (series often up to 57.5 µM), inactives show at the top dose activity change, negative = inhibition, most hits filed as inhibitors; AID 2675; active means well fitted inhibition curve with a large enough effect in the signal ratio, with a control signal flat, not every such curve was filed as active; inconclusive means small, poorly fitted or top-dose-only effect, or effect the other way, or a change in a side signal; inactive means no such curve, though single readings can be large or run the other way; the % refers to the signal ratio; further: potency means the concentration at half of the fitted maximal effect; on the % scale 0 is the no-effect control and ±100 the full control effect
#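 Inhibition of protein-RNA binding appears as loss of TR-FRET between terbium anti-His antibody on MBNL1-His and streptavidin-XL665 on biotin-(CUG)12. Activity is normalized to buffer-only and uninhibited-complex controls.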
# Mito fusion act – inhibitors of mitochondrial division or activators of mitochondrial fusion; S. cerevisiae fusion-defective mutant growth rescue, CellTiterGlo 48 h; Potency, µM (titrated, usually from 46.1 µM), for inactives: top-dose growth rescue (activation), most hits filed as activators; actives 0.23% (n = 320,000); further: potency means the concentration at half of the fitted maximal effect; % of control where 0% means no effect; nearly all actives have a fitted effect of over 45% in size
#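 Compounds are tested for their ability to restore growth of mitochondrial fusion-defective yeast strains at non-permissive 37C in YPEG medium over 48 hours. Viability is quantified by luciferase luminescence.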
# ClpP mod – qHTS Assay for Activators of ClpP; ATP-dependent Clp protease proteolytic subunit (Bacillus subtilis (strain 168)), P80244; purified B. subtilis ClpP, FRET peptide cleavage, 20 min; Potency, µM (titrated, usually from 57.5 µM), without a hit: at the highest dose activity change, negative = active; actives 1.9% (n = 340,000); AID 651965, 2013; active means well fitted falling curve with a large enough effect; inconclusive means small, poorly fitted or top-dose-only effect; inactive means no such curve, though single readings can be large or run the other way; further: potency means the concentration at half of the fitted maximal effect; the source files actives as falling curves though it sought activators and does not explain the sign; nearly all actives have a fitted effect of over 65% in size
#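 FRET quenching reversal measured ClpP activation: 10 microg/mL B. subtilis ClpP at pH 8 with the FRET-FV decapeptide, read at 430 nm after 320 nm excitation. The 20-min minus 0-min signal was scaled between DMSO/no-enzyme wells and ADEP (5.8 microM final).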
# Active calls of the source: *; ? = inconclusive; nt = no result given; [ ] = remark or other dose. Unless noted, the call rests on the fitted dose curve; in most records, active means well fitted curve in the direction sought with a large enough effect; inconclusive means small, poorly fitted or top-dose-only effect, or another doubt; inactive means no such curve, though single readings can be large; an effect the other way counts as inactive or inconclusive.
SMILES,GRP78 ERSR act,TCR act,A-T KAP1 phos,MBNL1 CUG block,Mito fusion act,ClpP mod
Cc1ccc(CN2CCN(/N=C/c3sccc3C)CC2)c(C)c1,-4.1%,3.0%[46.1 µM],-5.8%,-2.2%,5.9%,28.2µM*
CCc1nc(N)c(C#N)c(-c2cccnc2)c1C,-4.7%,6.9%,2.1%,0.6%,-1.9%,-22.7%
Cc1cc(C)nc(N2CCC(C(=O)O)CC2)n1,-1.8%,0.0%,-9.2%,4.2%,8.3%,20µM*
Cc1ccc(NC(=O)CCCSc2nc3ccccc3[nH]2)cc1,-0.2%,-2.6%[46.1 µM],-0.4%,-0.1%,-0.7%,nt
Cc1cnc(C)c(-c2ccc(F)c3c2OC(CNC(=O)/C=C/c2cccs2)C3)n1 (configuration not stated),-4.9%,nt,nt,nt,nt,nt
O=C(Nc1nc(-c2ccccc2)cs1)C1CCCCN1S(=O)(=O)c1ccc(Cl)cc1 (configuration not stated),-2.8%,0.9%,-0.6%,0.4%,17.8µM*,0.1%
COc1cc(=O)n2c(c1C(=O)NCc1nonc1C)CCN(Cc1c[nH]c3ccccc13)CC2,-4.8%,nt,nt,nt,nt,nt
COc1ccc(S(=O)(=O)N2CCCC2C(=O)Nc2nnc(-c3cccnc3)s2)cc1 (configuration not stated),-3.4%,11.3%,1.3%,-4.9%,-3.6%,28.2µM*
COc1ccc(O)c(/C=C2/SC(=S)N(Cc3ccccc3)C2=O)c1,-4.4%,3.9%,10.3%,-12.2%,-9.8%,0.5%
CCOc1cc2[nH]c(=O)n(CCCCC(=O)N3CCN(c4cccc(Cl)c4)CC3)c(=O)c2cc1OCC,2.4%,nt,nt,nt,nt,-6.1%
CN1C(=O)NC(c2ccccc2)C2=C1CN(c1cccc(C(F)(F)F)c1)C2=O (configuration not stated),-5.9%,nt,-13.7%,1.4%,11.6%,39.8µM*
O=C(NCc1cccnc1)C(=O)NCC(c1ccco1)N1CCN(c2ccccc2F)CC1 (configuration not stated),-3.2%,1.6%,1.3%,nt,-1.4%,17.8µM*
CCN(CCCNC(=O)c1cc2c(=O)[nH]c3ccc(C)cc3c2s1)Cc1ccccc1,-9.5%,nt,nt,nt,nt,14.1µM*
N#Cc1c(C(F)(F)F)cc(-c2cccs2)nc1SCc1cccnc1,-1.6%,-0.6%,2.5%,10.9%,-0.9%,8.91µM*
Cc1ccc(C(=O)NCCc2c[nH]c3ccccc23)c(C)c1,-1.7%,5.2%,25.1µM*,-27.0%,17.0%,nt
COc1cc(=O)n2c(c1C(=O)NC(C)c1ccco1)CCN(C(=O)c1cc(C)cc(C)c1)CC2 (configuration not stated),5.2%,nt,nt,nt,nt,nt
COc1ccc(C)cc1NC(=O)CN1CCN(S(=O)(=O)c2ccc(F)cc2)CC1,-1.2%,-1.2%,1.8%,2.2%,3.5%,-1.4%
COc1ccc(-c2cccc3c2OC(CNC(=O)c2ccccc2-n2cccn2)C3)nn1 (configuration not stated),-1.9%,nt,nt,nt,nt,nt
Nc1ccc2c(c1)C(=O)N(CCCCCC(=O)O)C2,-4.2%,0.8%[46.1 µM],nt,5.3%,1.3%,15.8µM*
CCOC(=O)C1=C(C)NC(C)=C(C(=O)OCC)C1c1ccc(O)cc1,-5.9%,-1.9%,-3.9%,-1.5%,-1.4%,-22.7%
CC(=O)OCC1OC(C#CC2=CCCCC2)C=CC1OC(C)=O (configuration not stated),-3.2%,nt,nt,nt,nt,nt
FC(F)(F)c1cc(-c2cccs2)nc(-n2cc(Br)cn2)n1,-5.8%,-6.0%,-1.7%,1.5%,-1.0%,31.6µM*
O=C1CC(O)(C(F)F)Oc2ccc3ccccc3c21 (configuration not stated),-2.0%,-0.8%,10.2%,13.1%,25.7%,25.1µM*
CCN(CC)CCCN(Cc1cc2cc3c(cc2[nH]c1=O)OCO3)C(=S)Nc1ccccc1,-3.0%,3.2%,2.9%,-7.3%,-2.5%,nt

# Screening data as filed in PubChem BioAssay.
